Source: PubChem (National Center for Advancing Translational Sciences (NCATS))
gsp ag: activates gsp, the McCune-Albright syndrome mutation; AID 624287; 340,000 compounds, 0.13% hits; Potency, µM (highest dose often 76.9 µM), inactives show at the top dose activation (cAMP increase), usual class: activators; gsp mutant cells, cAMP HTRF, 30 min; active = well fitted activation curve with a large enough effect; inconclusive = small, poorly fitted or top-dose-only effect, or another doubt; inactive = no such curve, though single readings can be large or run the other way; cell line not stated here;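 also: phosphodiesterase inhibitor Ro 20-1724 added with compounds to block cAMP breakdown; potency is read from the fitted curve at half-maximal effect; nearly all actives have a fitted effect of over 60% in size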
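Cells in DMEM/10% FBS with G418 were pretreated with compounds in DMSO plus […] (300 uM stock) for 30 min at 37C. cAMP was measured by HTRF (cAMP-d2 plus anti-cAMP antibody-K) after 30 min at room temperature.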
FBPA coupling cs: inhibits coupling enzyme system, counter-screen for aldolase hits. coupling enzyme system counterscreen, AmpLite Red fluorescence. activity change, negative = inhibition, % at 58.2 µM, hits read low. 290,000 compounds, 0.67% hits. AID 2472; in the data active = activity change below about -30%; also: % is scaled to controls: 0 for no effect and ±100 for the full control effect
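Coupling enzymes only (glyceraldehyde-3-phosphate) + compound, at 57.5 uM final, 10 min RT; add substrate/coupling/AmpLite Red mix, 20 min RT; fluorescence ex 525/em 598 nm. Actives flag coupling-system interference.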
Giardia killer: Giardia lamblia killing; Giardia lamblia trophozoite viability; activity change, % at 7.66 µM, hits read low; 340,000 compounds, 0.15% hits; in the data active = activity change below about -80%; inconclusive = between about -30% and that limit;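 also: parasites exposed to compound for two days anaerobically before the ATP read; % is scaled to controls: 0 for no effect and ±100 for the full control effect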
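ATP-content bioluminescence gauges trophozoite survival. Cells (100/well) receive compound and incubate anaerobically for 48 hrs at 37 deg C; detection reagent follows for 15-30 min at room temperature.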
gsp antagonist: antagonists of gsp mutant (McCune-Albright syndrome). AID 624288. gsp-mutant cells, cAMP HTRF, 30 min. Potency, µM (series often up to 76.9 µM), without a hit: top-dose activity change, negative = inhibition, most hits filed as inhibitors. 340,000 compounds, 0.4% hits; calls by dose curve; cell line not stated here;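 also: intracellular cAMP measured with PDE inhibitor Ro 20-1724 present during compound exposure; potency is read from the fitted curve at half-maximal effect; % is scaled to controls: 0 for no effect and ±100 for the full control effect; nearly all actives have a fitted effect of over 65% in size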
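Cells in G418 medium, seeded 16-24 h, 37C; buffer exchange to DPBS + 1 mM CaCl2, 0.5 mM MgCl2, 0.05% BSA; cpds in DMSO + […] (300 uM stock), 30 min 37C; HTRF cAMP detection.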
RXFP1 ag: RXFP1 (human) receptor agonism; Q9HBX9; HEK293T-RXFP1 cAMP TR-FRET, 30 min; response scale: percent of porcine relaxin response, buffer zero; Potency, µM (doses to about 57.5 µM), without a hit: top-dose activation, actives largely listed as activators; 370,000 compounds, 0.3% hits; AID 2676; active = well fitted activation curve with a large enough effect; inconclusive = small, poorly fitted or top-dose-only effect; also: potency is read from the fitted curve at half-maximal effect; % is scaled to controls: 0 for no effect and ±100 for the full control effect; nearly all actives have a fitted effect of over 60% in size
Target sequence (Q9HBX9 whole entry, looked up): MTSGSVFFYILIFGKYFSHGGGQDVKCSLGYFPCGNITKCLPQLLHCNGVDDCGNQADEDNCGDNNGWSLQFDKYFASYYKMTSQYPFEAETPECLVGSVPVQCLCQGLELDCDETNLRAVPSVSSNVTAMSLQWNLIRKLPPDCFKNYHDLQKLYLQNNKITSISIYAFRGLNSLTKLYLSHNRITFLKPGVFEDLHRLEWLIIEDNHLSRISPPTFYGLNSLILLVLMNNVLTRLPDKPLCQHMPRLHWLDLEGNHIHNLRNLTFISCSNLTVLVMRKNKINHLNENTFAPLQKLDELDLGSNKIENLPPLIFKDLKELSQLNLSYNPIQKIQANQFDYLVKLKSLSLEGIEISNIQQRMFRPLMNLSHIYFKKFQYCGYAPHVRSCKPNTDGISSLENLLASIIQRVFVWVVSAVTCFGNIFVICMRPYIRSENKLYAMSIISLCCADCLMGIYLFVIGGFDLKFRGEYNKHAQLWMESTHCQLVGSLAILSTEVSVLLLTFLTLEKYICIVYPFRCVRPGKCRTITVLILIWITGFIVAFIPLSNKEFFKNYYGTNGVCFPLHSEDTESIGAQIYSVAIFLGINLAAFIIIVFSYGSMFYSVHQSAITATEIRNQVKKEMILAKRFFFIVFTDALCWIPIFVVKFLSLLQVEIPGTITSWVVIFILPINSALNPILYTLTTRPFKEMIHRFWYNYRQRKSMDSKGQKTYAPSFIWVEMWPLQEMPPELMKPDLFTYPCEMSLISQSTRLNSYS
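Agonist response is measured as cAMP accumulation in an RXFP1-transfected HEK293T line under PDE4 inhibition. Values are scaled between buffer-only and 29 nM porcine relaxin, and EC50s come from standard Hill equation fits.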
RXFP1 antagonist: RXFP1 (human) relaxin receptor antagonism. Q9HBX9. 350,000 compounds, 0.59% hits. HEK293-RXFP1, relaxin-stimulated cAMP HTRF, 30 min; stronger effect = lower value. AID 1259400. activity change, negative = inhibition, % at 57.5 µM;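 active = activity change of -60% or lower, but not beyond a set lower limit; inconclusive = change between -60% and -40%, or beyond the set limit; inactive = change above -40%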; also: % is scaled to controls: 0 for no effect and ±100 for the full control effect
* = called active by the depositor; ? = inconclusive; . = not tested or not shown; ! = not active in a repeat; [ ] = another dose, or the depositor's remark. In the library only some 1.6% were active in any assay of this set; here they are far more common.

SMILES	gsp ag	FBPA coupling cs	Giardia killer	gsp antagonist	RXFP1 ag	RXFP1 antagonist
COC(=O)CCN(Cc1ccco1)S(=O)(=O)c1ccc(F)cc1Br	.	0	10	.	.	.
Cc1ccc2[nH]c(=O)c(C(c3nnnn3Cc3ccccc3)N3CCc4ccccc43)cc2c1 (stereo not given)	-2%	-33*	-7	-14%	3%	-15
Cc1ccc2nc(-c3ccc(N=Nc4cc(S(=O)(=O)O)c5ccccc5c4O)cc3)sc2c1S(=O)(=O)O	.	.	-3	.	.	.
O=C1c2ccccc2C(=O)c2c(/C=C/N3CCCCC3)ccnc21	8.9µM*	.	-23	-5%	.	9
Cc1csc2nc(COC(=O)c3cccc(NC(=O)c4cccc(Cl)c4)c3)cc(=O)n12	.	.	.	.	?	9
O=C(COc1ccc(Cl)cc1Cl)N/N=C/c1cccnc1	4%	0	-1	8%	2%	-16
O=C(Nc1ccc(N2CCN(C(=O)c3ccccc3)CC2)cc1)c1cc2ccccc2o1	-10%	0	-19	35µM*	1%	-22
CC1(C)Cc2c(C#N)c(NCC3CCCO3)nc(-c3ccco3)c2CO1 (stereo not given)	-6%	-7	-5	0%	5%	-25
CCCCC1=CC2=CC(=O)C(C)(OC(=O)CC)C(=O)C2=CN1C1CCCC1 (stereo not given)	.	-33*!	-14	-2%	0%	.
Cc1cc(N2CCOCC2)nc2ccc(NC(=O)CCC(=O)N3CCN(c4cccc(C(F)(F)F)c4)CC3)cc12	3%	0	19	40µM*	0%	-12
O=c1[nH]c(=O)n(Cc2ccccc2)c2c1C(C(F)(F)F)(C(F)(F)F)N=C(c1ccco1)N2	-5%	3	-11	35µM*	4%	8
COc1ccc(CNc2ncnc3ccc(-c4c(C)noc4C)cc23)cc1	.	-5	.	.	.	.
CCn1c(SCC(=O)Nc2ccc(N3CCOCC3)cc2)nnc1-c1ccc(OC)cc1	5%	3	5	-3%	-2%	-12
Cc1ccc(/C=N/N2CCN(C3c4ccccc4-c4ccccc43)CC2)o1	-24%	2	-15	-11%	-5%	-21
Cc1cc2ccccn2c1C(=O)c1ccc([N+](=O)[O-])cc1[N+](=O)[O-]	22%	-3	-86*	7%	-3%	-5
O=C(COC(=O)COc1ccccc1)Nc1ncc([N+](=O)[O-])s1	-3%	.	-26	6%	0%	-1
N/C(Cc1ccc(Cl)c(Cl)c1)=N\OC(=O)c1cccs1	-26%	0	-4	-21%	0%	-6
O=C(c1ccc(Cl)cc1)N1CCN(c2ccnc3cc(Cl)ccc23)CC1	11%[15.4 µM]	8	-12	40µM*	-1%	-20
COc1ccccc1CNC(=O)CSc1ccccc1	-4%[15.4 µM]	-1	-11	-2%	0%	-30
COc1cc(OC)c([N+](=O)[O-])cc1/C=N/NC(=O)c1ccncc1	-33%	-42*	-13	-5%	-2%	-4
CCSc1nc(=S)cc(C)[nH]1	?	-4	2	-10%	2%	-75*
COc1ccc(OCC(=O)NNC(=O)C2CCN(c3ncnc4sc(C)c(C)c34)CC2)cc1	-25%	.	?	?	0%	-11
CNC(=O)COC(=O)/C=C/c1cn(-c2ccccc2)nc1-c1ccc2c(c1)OCCO2	2%[15.4 µM]	-4	1	-5%	0%	1
CN(C)S(=O)(=O)Oc1ccsc1C(=O)Nc1cccc(Cl)c1Cl	-29%	1	6	?	0%	3
COc1cc(CNCc2ccncc2)cc(Br)c1OCc1ccccc1F	-42%	2	7	32µM*	-1%	7
SMILES	gsp ag	FBPA coupling cs	Giardia killer	gsp antagonist	RXFP1 ag	RXFP1 antagonist
CC1=CC(=O)C(C(C)C)=C/C1=N/OS(=O)(=O)c1ccccc1	1%	-73*	-9	-15%	-4%	?
CN(C)c1ccc(-n2cccc2/C=C/[N+](=O)[O-])cc1	-7%[15.4 µM]	1	9	-43%	0%	-83*
O=C(O)[C@H]1CCCN1	.	0	.	.	.	.
Cc1cc(=O)n2nc(N3CCCC3C(=O)Nc3cccc(F)c3)sc2n1 (stereo not given)	?	-1	12	8%	?	0
COc1ccc(/C(C)=N/NC(=S)NCCc2ccccc2)c(O)c1	3%[15.4 µM]	-1	2	-17%	1%	-62*
CC(C)=NOC[C@@H](C)[C@H](OCc1ccccc1)C(C)C	.	2	.	.	.	.
COc1ccc(C2=NS(=O)(=O)N(C)C(C(=O)Nc3ccc(C(C)=O)cc3)=C2)cc1OC	35%	1	-7	32µM*	4%	-22
Oc1ccc2ccccc2c1C=Nc1ccc(Cl)cn1	-3%[15.4 µM]	-46*	-8	10%	-2%	-15
CCc1ccc(NC(=O)CSc2nc(-c3ccccc3)no2)cc1	.	.	.	.	0%	-10
O=C(N/N=C/c1ccccc1C(=O)O)c1cc(-c2ccc3c4c(cccc24)CC3)n[nH]1	2%[15.4 µM]	3	-8	-14%	0%	-65*
CCC(=O)Oc1ccc2c(c1)CC[C@@H]1[C@@H]2CC[C@@]2(C)[C@H]1C[C@@H](OC(=O)CC)[C@@H]2OC(=O)CC	.	.	.	.	.	-20
CC(C)COc1ccc(C(=O)Nc2onc3c2CCCC3)cc1	.	.	.	.	2%	-15
C[C@]12CC[C@H]3c4ccc(OC[C@H]5CO5)cc4CC[C@H]3[C@H]1CC[C@@H]2O	.	1	.	.	.	.
COC(=O)[C@H]1[C@H]2C[C@@H]3c4[nH]c5cc(OC)ccc5c4CCN3C[C@H]2C[C@@H](OC(=O)/C=C/c2ccc(O)c(OC)c2)[C@@H]1OC	.	.	.	.	.	-16
CCN(c1ccccc1)c1cc2ccccc2c(=O)[nH]1	-11%[15.4 µM]	-34*	11	-12%	6%	0
O=C(Nc1cccc(Cl)c1N1CCOCC1)c1ccc([N+](=O)[O-])o1	?	3	-86*	6%	0%	3
O=C(Cc1cccs1)NCc1ccc(Cl)cc1	-1%	1	-1	10%	4%	9
CCOc1ccc(-n2c([S-])c(C(=O)Nc3ccc(S(=O)(=O)N4CCOCC4)cc3)[n+]3cc(C(N)=O)ccc23)cc1	4%[15.4 µM]	-4	9	11%	32µM*	-2
Cc1ccc(C(=O)C2=C(O)C(=O)N(Cc3cccnc3)C2c2ccc(OC(C)C)cc2)o1 (stereo not given)	?	.	10	12%	-1%	8
COc1cccc(C2=NCCc3cc4c(cc32)OCO4)c1OC	-2%	-1	-8	-1%	0%	-4
